From PubChem BioAssay come the findings set out here.

Assay [1] deals with Human papillomavirus type 1a protein E7 (residues 44-93). In words: small molecules binding HPV E7 44-93 – biochemical, small-molecule microarray, residues 44-93, 635 nm fluorescence, primary screen (AID 1108).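 Further: E7 fragment applied at 1 µg/mL in TBST for 1 h at 4 C; score combines spot fluorescence with its signal to noise ratio.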 The conditions noted are these: fluorescence 635 nm, higher = more signal.
Assay [2] is described as follows: hepatitis C replication reporter changes, two-sided – Huh7 cells, luciferase reporter, HCV replication inhibitor project, primary screen (AID 1109).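 Further: huh7 hepatoma cells harbouring a luciferase neomycin HCV replicon reporter; luciferase luminescence as measure of HCV replicon replication; test concentration not given here.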 To be noted: Huh7 HCV replicon luciferase reporter, 48 h; higher = more signal.
Assay [3] deals with Left-right determination factor 2 (Homo sapiens) (UniProt O00292). In words: small molecules binding LEFTY2 protein – biochemical, small-molecule microarray, 635 nm fluorescence scan, primary screen (AID 1110). The conditions noted are these: higher = more signal.
Left-right determination factor 2 (Homo sapiens), sequence (O00292 whole entry, looked up): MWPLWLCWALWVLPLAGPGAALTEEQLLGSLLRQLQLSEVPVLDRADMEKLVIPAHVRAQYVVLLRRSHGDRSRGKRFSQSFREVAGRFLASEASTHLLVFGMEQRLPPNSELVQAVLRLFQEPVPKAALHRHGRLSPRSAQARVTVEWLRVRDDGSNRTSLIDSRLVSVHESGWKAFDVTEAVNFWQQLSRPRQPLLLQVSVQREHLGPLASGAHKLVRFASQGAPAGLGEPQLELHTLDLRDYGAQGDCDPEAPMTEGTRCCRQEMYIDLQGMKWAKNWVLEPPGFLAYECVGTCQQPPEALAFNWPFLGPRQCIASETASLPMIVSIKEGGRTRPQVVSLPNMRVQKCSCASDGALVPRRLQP
Assay [4] has as its target Calmodulin-1 (Homo sapiens) (UniProt P0DP23). The assay can be described thus: small molecules binding calmodulin-1 with EGTA – biochemical, small-molecule microarray, Cy5-labelled CALM1, profiling panel (AID 1111).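 Further: labelled calmodulin applied in Tris saline Tween buffer holding calcium plus EGTA and DTT.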 To be noted: Cy5-CALM1 binding fluorescence, higher = more signal.
For assay [5] the target is unchanged. The assay can be described thus: small molecules binding Ca-loaded calmodulin-1 – biochemical, small-molecule microarray, Cy5-labelled CALM1, plus calcium, artefact control for SMM control-protein annotation, profiling panel (AID 1112).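 Further: score merges spot fluorescence with signal to noise from triplicate slides.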 The conditions noted are these: Cy5-CALM1 binding fluorescence, higher = more signal.
A short description of assay [6]: probe aWnt5a binding to arrayed compounds – biochemical, biotinylated probe, 635/667 nm fluorescence, primary screen (AID 1113).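 Further: score merges 667 nm fluorescence intensity with signal-to-noise per printed feature.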 To be noted: small-molecule microarray, higher = more signal.
Assay [7] in a line: probe aShh binding to arrayed compounds – biochemical, biotinylated probe, 635/667 nm fluorescence, primary screen (AID 1114).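 Further: probe is biotin-labelled aShh protein from a stem cell growth factor screen; measures binding of labelled protein to compounds printed on the slide; score merges feature fluorescence at 667 nm with signal-to-noise.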 The conditions noted are these: small-molecule microarray, higher = more signal.
A short description of assay [8]: probe aNog binding to arrayed compounds – biochemical, biotinylated probe, 635/667 nm fluorescence, primary screen (AID 1115).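 Further: probe is biotinylated aNog protein used at 0.15 µg/mL for 1 h at 4 C; z-score combines 667 nm fluorescence of each spot with its signal to noise.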 To be noted: small-molecule microarray, higher = more signal.
In assay [9] the target is Torsin-1A-interacting protein 1 (Homo sapiens) (UniProt Q5JTV8). The assay can be described thus: compound microarray binding of lysate hLAP1 – cell lysate, small-molecule microarray, COS7 lysate, 635/667 nm fluorescence, primary screen (AID 1116). The conditions noted are these: 635 nm fluorescence, higher = more signal.
Torsin-1A-interacting protein 1 (Homo sapiens), sequence (Q5JTV8 whole entry, looked up): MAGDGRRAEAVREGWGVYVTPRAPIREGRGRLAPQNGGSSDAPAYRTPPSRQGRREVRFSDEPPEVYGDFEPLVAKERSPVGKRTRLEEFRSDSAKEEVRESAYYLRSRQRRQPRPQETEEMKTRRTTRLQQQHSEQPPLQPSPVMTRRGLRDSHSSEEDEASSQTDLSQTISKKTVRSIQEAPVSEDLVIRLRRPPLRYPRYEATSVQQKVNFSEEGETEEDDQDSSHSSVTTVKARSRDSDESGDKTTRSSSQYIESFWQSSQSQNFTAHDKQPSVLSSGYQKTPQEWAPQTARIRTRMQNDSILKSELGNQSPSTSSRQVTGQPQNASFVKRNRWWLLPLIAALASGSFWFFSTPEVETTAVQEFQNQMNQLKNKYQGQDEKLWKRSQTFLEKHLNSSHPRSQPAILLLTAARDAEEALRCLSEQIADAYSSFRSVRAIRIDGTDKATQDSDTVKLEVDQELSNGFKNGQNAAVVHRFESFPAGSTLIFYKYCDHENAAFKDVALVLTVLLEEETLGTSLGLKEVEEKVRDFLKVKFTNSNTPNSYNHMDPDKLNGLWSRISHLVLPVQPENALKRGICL
For assay [10], the target named is Alpha-bungarotoxin (Bungarus multicinctus) (UniProt P60615). The assay can be described thus: compounds binding labelled alpha-BTX control protein – biochemical, small-molecule microarray, Alexa647 label, 635/667 nm fluorescence, artefact control for SMM control protein annotation, profiling panel (AID 1117). The conditions noted are these: alpha-BTX-A647 binding fluorescence, higher = more signal.
Alpha-bungarotoxin (Bungarus multicinctus), sequence (P60615 whole entry, looked up): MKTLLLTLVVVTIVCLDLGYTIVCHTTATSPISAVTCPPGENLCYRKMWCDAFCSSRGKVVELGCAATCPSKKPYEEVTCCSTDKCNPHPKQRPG

Molecules are shown by their SMILES.

With `CO[C@@H]1COC(=O)[C@@H]2CCCN2C(=O)[C@@H](C)COC(=O)CC=C[C@H]1C`, the composite z-score in assay [1] is 1.04; in [3], 0.861; in assay [4], -0.149; in [5] it was -0.439; in assay [6], -0.147; in [7], 0.284. In addition, the composite z-score in [8] was found to be 0.0453; in assay [9], 0.378; in assay [10] it was 0.234. This compound also had a z-score in [2] of -0.913.

Turning to `C[C@H]1CC[C@H]2C(=O)O[C@H](COc3ccc(C(C)(C)C)cc3)CN2[C@@H]1c1ccc(Br)cc1`, the composite z-score in assay [1] is 0.179; in assay [3], -0.281; in assay [4], 1; in [5], 0.101; in [6], -0.139; in assay [7], -0.0548. In addition, the composite z-score in assay [8] amounted to 0.0051; in assay [9] it was 0.303; in assay [10] it was 1.15. In addition, the z-score in assay [2] is -0.145.

As to `CCOC(=O)[C@H](CC(C)C)NC(=O)CCC1CC(OC(=O)NCc2ccc3c(c2)OCO3)CC2(CCCC(COC(=O)NCc3cccc(C(F)(F)F)c3)O2)O1` (stereo not given in full), the composite z-score is 0.323 in assay [1]; 0.227 in assay [3]; 0.0753 in [4]; -0.259 in [5]; -0.148 in assay [6]; -0.138 in assay [7]. Besides, the composite z-score is -0.316 in assay [8], -0.0298 in [9] and 0.111 in assay [10]. For the same compound, the z-score in [2] is -1.44.

For the compound `CCOC(=O)[C@H](CC(C)C)NC(=O)CCC1CC(OC(=O)NCc2cccc3ccccc23)CC2(CCCC(COC(=O)NCc3ccncc3)O2)O1` (stereo not given in full), the composite z-score in assay [1] was 1.38; in assay [3], 0.554; in assay [4], -0.118; in [5] it was -0.376; in [6], 0.0037; in assay [7] it was -0.0146. The composite z-score is -0.036 in assay [8], 0.526 in assay [9] and 0.267 in assay [10]. The compound also displayed a z-score in assay [2] of -1.

`COc1ccc(COC(=O)NN=C2C[C@@H](O)[C@@H](O)[C@@H]3[C@@H]4C(=O)N(C5CCCCC5)C(=O)[C@@H]4CC[C@H]23)cc1`: the composite z-score was -0.605 in assay [1]; -0.877 in assay [3]; 0.979 in assay [4]; -0.0278 in assay [5]; -0.243 in [6]; -0.315 in [7]. Besides, the results for the composite z-score in assay [8], in [9] and in assay [10] were 0.051, 1.03 and 0.161, respectively. Also, the z-score in assay [2] was -2.37.

For the compound `CC(C)=NO[C@H](C)c1cn([C@H](CO)Cc2ccccc2)nn1`, the composite z-score was 0.216 in assay [1]; 0.13 in assay [3]; 0.0595 in [4]; -0.0004 in assay [5]; 0.0438 in [6]; 0.0121 in [7]. The figures for the composite z-score in [8], in assay [9] and in assay [10] were 0.145, -0.197 and -0.0691, respectively. In assay [2], this compound had a z-score of -0.463.

For the compound `CO[C@@H]1C=CCC(=O)N[C@@H](C)C(=O)OC[C@@H](OC)[C@H](C)CCCC(=O)OC[C@H]1C`, the composite z-score in assay [1] was -2.89; in [3] it was 1.41; in assay [4] it was -1.23; in assay [5], -2.04; in assay [6], -0.0694; in [7], -0.206. In addition, the composite z-score in assay [8] was -0.345; in assay [9], 0.95; in assay [10], -0.11. The compound further showed a z-score in assay [2] of -1.41.

For the compound `COC(=O)[C@H]1[C@@H](O)[C@@]2(O)c3ccccc3O[C@@]2(c2ccccc2)[C@@H]1c1ccccc1`, the composite z-score is -0.673 in assay [1]; 0.401 in assay [3]; -0.449 in assay [4]; -0.336 in assay [5]; -0.156 in assay [6]; 0.0815 in assay [7]. The composite z-score in assay [8] is -0.136; in assay [9], 0.096; in [10], -0.516. In assay [2], the z-score is -0.1.

Regarding `CC(C)(C)N1C(=O)[C@H]2[C@H]3[C@H](O)C=CC(=O)[C@@H]3CC[C@H]2C1=O`, the composite z-score in assay [1] was 0.264; in assay [3], 0.296; in [4] it was 0.0361; in assay [5], -0.586; in assay [6] it was -0.13; in assay [7], 0.0121. Also, the composite z-score is 0.0637 in assay [8], -0.288 in assay [9] and 0.0991 in [10]. Besides, the z-score in assay [2] was 0.133.

For the compound `CC(C)C[C@H](NC(=O)CCC1CC(OC(=O)NCc2cccc3ccccc23)CC2(CCCC(COC(=O)NCc3ccccc3)O2)O1)C(=O)NCC(c1ccccc1)c1ccccc1` (stereo not given in full), the composite z-score in [1] is 1.28; in [3] it was 0.913; in assay [4], 0.0799; in assay [5], -0.202; in assay [6] it was -0.0825; in assay [7], 0.0611. For the same compound, the figures for the composite z-score in assay [8], in assay [9] and in assay [10] were -0.0863, 0.508 and -0.157, respectively. Besides, the z-score in assay [2] is -1.27.

`CC(C)=CCCC(C)=CCON=C1C[C@@H](O)[C@@H](O)[C@@H]2[C@@H]3C(=O)N(c4ccc(F)cc4F)C(=O)[C@@H]3CC[C@@H]12`: the composite z-score in assay [1] was 0.15; in assay [3] it was 0.821; in assay [4], -0.343; in [5], 0.0144; in assay [6] it was -0.169; in [7], -0.0553. Moreover, the composite z-score in assay [8] was -0.374; in assay [9], 1; in assay [10] it was 0.703. In addition, in assay [2], the z-score is -1.08.

On to `C=CC[C@@H]1C=C[C@H](ON=C2[C@H]3CCn4c(=O)n(-c5ccccc5)c(=O)n4[C@H]3[C@H](O)[C@@H]3O[C@H]23)[C@@H](CO)O1`, for which the composite z-score was -0.268 in assay [1]; 0.402 in [3]; 0.991 in assay [4]; -0.0461 in assay [5]; -0.147 in [6]; -0.0752 in assay [7]. The composite z-score in assay [8] is -0.534; in [9] it was 0.16; in [10], 0.744. In [2], this compound gave a z-score of -3.56.

For `CC(C)=CCCC(C)=CCON=C1C[C@@H](O)[C@@H](O)[C@@H]2[C@@H]3C(=O)N(C(C)(C)C)C(=O)[C@@H]3CC[C@H]12`, the composite z-score is 0.356 in assay [1]; 0.61 in [3]; -0.327 in assay [4]; -0.889 in [5]; -0.118 in assay [6]; -0.153 in [7]. Further, the composite z-score in assay [8] is -0.0446; in assay [9], 0.452; in assay [10], 0.135. This compound returned a z-score in assay [2] of 0.217.

With `CC(C)(C)N1C(=O)[C@H]2[C@H]3[C@H](O)[C@H](O)CC(=NO[C@@H]4O[C@H](CO)[C@@H](O)[C@H](O)[C@H]4O)[C@H]3CC[C@H]2C1=O`, the composite z-score in assay [1] was 0.518; in [3], 0.4; in assay [4], -0.653; in [5] it was -1.12; in [6] it was -0.0337; in [7], -0.0769. The composite z-score in assay [8] is -0.196; in assay [9], 0.509; in assay [10] it was -0.309. This compound had a z-score in assay [2] of -1.13.

Consider `CCOC(=O)[C@H](CC(C)C)NC(=O)CCC1CC(OC(=O)NCCc2ccc(F)cc2)CC2(CCCC(COC(=O)NCCOc3ccccc3)O2)O1` (stereo not given in full), for which the composite z-score in assay [1] was 1.36; in assay [3], 1.16; in assay [4], 1.02; in assay [5], -0.129; in assay [6], -0.15; in assay [7], -0.13. Besides, the composite z-score in assay [8] was -0.0965; in assay [9], 0.531; in [10], 0.947. Moreover, the z-score in assay [2] was -0.972.

`CCOC(=O)[C@H](CC(C)C)NC(=O)CCC1CC(OC(=O)NCc2cccc3ccccc23)CC2(CCCC(COC(=O)NCC3CCCCC3)O2)O1` (stereo not given in full): the composite z-score in assay [1] was 1.31; in [3], 0.559; in assay [4] it was 0.162; in assay [5], -0.376; in assay [6], -0.0792; in assay [7], -0.2. Besides, the composite z-score was -0.256 in assay [8], 0.158 in assay [9] and 0.742 in [10]. In assay [2], this compound registered a z-score of -1.93.

Turning to `Cc1ccc(S(=O)(=O)N[C@H]2COC(=O)CC=C[C@H](C)[C@@H](NS(=O)(=O)c3ccc(C)cc3)COC(=O)CC=C[C@@H]2C)cc1`, the composite z-score was 0.584 in assay [1]; 0.518 in assay [3]; -0.324 in assay [4]; -0.6 in [5]; -0.351 in assay [6]; -0.476 in assay [7]. Moreover, the composite z-score in [8] was -0.0381; in assay [9] it was -0.129; in assay [10], 0.149. The z-score in assay [2] is -0.622.
